Measurements taken from PubChem BioAssay.
Values joined by “and” are separate entries in the source; they are usually repeats but may differ in a detail not shown here. Equal values may be shown once. Active and inactive are the calls of the source.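 The calls were made as follows: active = inhibition at or above 50% relative to wild type and mutant plate controls; inactive = inhibition below 50%.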

Experiment: loss of swimming-algae plug formation – whole organism, Chlamydomonas reinhardtii, WT vs cilia-less mutant, absorbance, 96-well, primary screen (AID 463189);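 also: 0% = wild type cc124 cells in DMSO and 100% = ciliumless bld1 mutant cells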
Conditions: Chlamydomonas reinhardtii gravitaxis, OD600 absorbance, 2 days; at 10 µM; hits give high values
For `N#CC(Cc1ccc(O)c(O)c1)C(=O)N1CCc2ccccc21` (stereo not given), the inhibition was 0.886% (inactive).
For `COc1cc(-c2ccc(=O)[nH]n2)ccc1OC(F)F`, the inhibition was 8.84% (inactive).
For `CC(N)=NCCCC[C@@H](N)C(=O)O`, the inhibition was 7.31% (inactive).
In the case of `CC(C)(C=O)Cc1cc(C(C)(C)C)c(O)c(C(C)(C)C)c1`, the inhibition was -3.35% (inactive).
For `Cc1ccc(OCC(O)C(C)NC(C)C)c2c1CCC2` (stereo not given), the inhibition was -3.42% (inactive).
In the case of `CC(C(O)c1ccc(O)cc1)N1CCC(Cc2ccccc2)CC1` (stereo not given), the inhibition was 1.86% (inactive).
For `CC(C)NC[C@H](O)c1ccc(O)c(O)c1`, the inhibition was 8.51% (inactive).
In the case of `CC(C)(C)[C@]1(O)CCN2C[C@H]3c4ccccc4CCc4cccc(c43)[C@@H]2C1`, the inhibition was 3.49% (inactive) and -7.42% (inactive).
In the case of `Cc1cc(N)c2ccccc2[n+]1CCCCCCCCCCCCCC[n+]1c(C)cc(N)c2ccccc21`, the inhibition was 154% (active).
With `O=c1[nH]c(=O)c2nc3ccccc3nc2[nH]1` the inhibition was -4.43% (inactive).
With `N=S(=O)(O)Cc1noc2ccccc12` the inhibition was 4.33% (inactive).
With `CCCCC/C=C\CC(O)/C=C/c1cccc(CC(O)CCCCO)n1` (stereo not given) the inhibition was -1.14% (inactive).
With `OC[C@H]1O[C@@H](n2cnc3c(NC4CCCC4)ncnc32)C(O)[C@H]1O` (stereo not given in full) the inhibition was 2.66% (inactive).
For `Cc1cc(O)c2c(c1)C(=O)c1cc(O)cc(O)c1C2=O`, the inhibition was -10.7% (inactive).
With `C[N+](C)(C)CCOC(N)=O` the inhibition was 7.07% (inactive).
In the case of `Cc1ccccc1N1CCN(S(=O)(=O)C[C@]23CCC(CC2NC(=O)[C@@H](N)CCS(C)(=O)=O)C3(C)C)CC1` (stereo not given in full), the inhibition was 3.4% (inactive).
For `C[n+]1cc2c3c(ccc2c2ccc4cc5c(cc4c21)OCO5)OCO3`, the inhibition was 145% (active).
With `Cc1[nH]c(=O)c(C#N)cc1-c1ccncc1` the inhibition was 8.79% (inactive).
For `C=CC1(C)CC(=O)C2(O)C(C)(O1)C(OC(C)=O)C(O)C1C(C)(C)CCC(O)C12C` (stereo not given), the inhibition was -1.2% (inactive).
With `C#CCn1c(=O)c2c(ncn2C)n(C)c1=O` the inhibition was 3.25% (inactive).
For `N#C/C(=C\c1ccc(O)c(O)c1)C(=O)NCCCNC(=O)/C(C#N)=C/c1ccc(O)c(O)c1`, the inhibition was 1.37% (inactive).
In the case of `OC[C@H]1O[C@@H](n2cnc3c(N[C@H]4CC5CCC4C5)ncnc32)[C@H](O)[C@@H]1O` (stereo not given in full), the inhibition was 2.84% (inactive).
For `COc1ccc2[nH]c(I)c(CCNC(C)=O)c2c1`, the inhibition was -0.69% (inactive).
For `CN1CCCC1CCOC(C)(c1ccccc1)c1ccc(Cl)cc1` (stereo not given), the inhibition was 11.5% (inactive).
For `CO/N=C(\C(=O)N[C@@H]1C(=O)N2C(C(=O)O)=C(CSc3nc(=O)c(O)nn3C)CSC12)c1csc(N)n1` (stereo not given in full), the inhibition was 7.64% (inactive).
For `CC(=O)NNC(=O)N1Cc2ccccc2Oc2ccc(Cl)cc21`, the inhibition was 3.76% (inactive).
With `c1ccc(CN2CCC3(CCCc4ccccc43)CC2)cc1` the inhibition was 89% (active).
In the case of `CC(C)NC[C@H](O)COc1cccc2[nH]ccc12`, the inhibition was -3.11% (inactive) and 2.85% (inactive).
For `COCc1nc2c([nH]1)c(=O)n(C)c(=O)n2CC(C)C`, the inhibition was 1.31% (inactive).
For `Cc1cc(C)c(/C=C2\C(=O)Nc3ccccc32)[nH]1`, the inhibition was 25.9% (inactive).
With `O=C1N=C(O)CN1/N=C/c1ccc(-c2ccc([N+](=O)[O-])cc2)o1` the inhibition was 4.87% (inactive).
In the case of `Nc1nc2ccc(Cl)cc2c2nc(-c3ccco3)nn12`, the inhibition was 1.54% (inactive).
In the case of `Nc1ncnc2c1ncn2[C@@H]1O[C@H](COP(=O)(O)OP(=O)(O)OP(=O)(O)OP(=O)(O)OC[C@@H]2O[C@H](n3cnc4c(N)ncnc43)C(O)[C@@H]2O)[C@H](O)C1O` (stereo not given in full), the inhibition was 15% (inactive).
For `NC(N)=[N+]1CCc2ccccc2C1`, the inhibition was -2.7% (inactive).
For `O=C(O)CC1CCCc2ccccc2C1O` (stereo not given), the inhibition was 4.59% (inactive).
With `CCCCCCCCCCCCCCCCCC(=O)OC(CC(=O)O)C[N+](C)(C)C` (stereo not given) the inhibition was 6.23% (inactive).
In the case of `COc1cc2c(cc1O)CC[C@@H]1[C@@H]2CC[C@]2(C)[C@@H](O)CC[C@@H]12`, the inhibition was -5.37% (inactive).
For `CCCCOC(=O)NS(=O)(=O)c1sc(CC(C)C)cc1-c1ccc(Cn2c(CC)nc3c(C)cc(C)nc32)cc1`, the inhibition was 10.7% (inactive).
In the case of `COc1ccc2c(c1)c(CC(=O)N1CCOCC1)c(C)n2C(=O)c1ccc(Cl)cc1`, the inhibition was 6.6% (inactive).
With `O=c1[nH]c(=O)n([C@H]2C[C@H](O)[C@@H](CO)O2)cc1Br` the inhibition was 2.45% (inactive).
